Source: PubChem BioAssay (NCI)
The panel holds about 83,000 compounds, 20% with a hit somewhere; the sample as a whole holds those more often.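 Negative percent growth values reflect cell death: -40 means 40% of the cells present at the start died, and -100 means all died.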 Values without a mark were called inactive. Activity calls are given as the source filed them.

These compounds were tested on MDA-MB-435 melanoma (assay: NCI-60 one-dose screen, 48 h (100 = growth as untreated, 0 = no growth, -100 = all killed)). Conditions: 10 µM.
Protocol: Growth inhibition of the MDA-MB-435 human Melanoma tumor cell line is measured as a screen for anti-cancer activity. Cells are grown in 96 well plates and exposed to the test compound for 48 hours. Compounds are tested at a single concentration, which is 10^-5 M for most compounds. The reported endpoint is percent growth (GI% or GIPRCNT), where numbers from 0 - 100% represent growth inhibition, and numbers from -100% - 0 represent cell death. For example, a value of 40 represents 60% growth inhibition. A value of 0 means no net growth occurred over the course of the experiment. A value of -40 indicates 40% of cells at the beginning of the experiment died by the end of the experiment. A value of -100 means all cells are dead at the end of the experiment.
NCI-60 Human Tumor Cell Lines Screen was performed using the standard one-dose NCI protocol, which is described in more detail at https://dtp.cancer.gov/discovery_development/nci-60/default.htm.
Compounds with GIPRCNT values below 10 were considered active. Activity score was based on GIPRCNT using the following formula: […]
Score is 0 for GIPRCNT values of 100 or above, 50 for GIPRCNT values of 0, and 100 for GIPRCNT values of -100.
For `COc1csc(/C=N/NC(=O)c2[nH]c3ccc(Br)cc3c2-c2ccccc2)c1`, the growth was -43.6% (active).
`O=C(Nc1nc2ccccc2s1)c1ccc(Br)cc1` showed a growth of 88.8%.
In the case of `NS(=O)(=O)c1ccc(NC(=O)CSc2ccc(-c3ccc(Cl)cc3)nn2)c(Br)c1`, the growth is reported as 84.8%.
With `CN(C(=O)c1ccc(C(F)(F)F)cc1C(F)(F)F)c1sc2c(c1C#N)CCC(=O)C2` the growth was 101%.
In the case of `CCCn1c(=O)c2[nH]c(-c3ccc(OCc4nc5ccc(C#N)cc5[nH]4)cc3)nc2n(CCC)c1=O`, the growth is reported as 97.5%.
`O=C(NO)c1ccc(Cn2ccc3c(Nc4ccccc4)ncnc32)cc1` was tested, and the growth was 9.97% (active).
`COc1ccc(N(C)c2cc(C#N)nc3ccccc23)cc1/C=C/C(=O)NO` was tested, and the growth was -70.5% (active).
`O=C(O)CCCCCCCCCCN1C(=O)/C(=C/c2cnc(-c3ccccc3)s2)SC1=S` showed a growth of 87%.
For `C=C(C)[C@@H]1CC[C@]2(C)[C@H](CC=C3[C@@H]4CC(C)(C)CC[C@]4(C(=O)N4CCOCC4)CC[C@]32C)[C@@]1(C)CCCN`, the growth was -99.5% (active).
In the case of `N#Cc1c(NC(=O)c2ccc(C(F)(F)F)cc2)sc2c1CCC(=O)C2`, the growth is reported as -41.4% (active).
`COc1ccc(C2NC(=S)NC(C)=C2C(=O)OC(C)C)cc1OC` (stereo not given) gave a growth of 104%.
Work on `COc1ccc(/C=C/C(=O)c2ccc(S(=O)(=O)NCCNc3nc(Nc4ccc(F)cc4)nc(N(C)C)n3)cc2)cc1` yielded a growth of 25.1%.
In the case of `CC(=O)Nc1ccc(-c2cn(-c3cccc(C(=O)Nc4ccc(Cl)c(C(F)(F)F)c4)c3)nn2)cn1`, the growth is reported as -70.6% (active).
In the case of `O=C(Cn1nc(-c2ccccc2)ccc1=O)NNC(=S)NC1CCCCC1`, the growth is reported as 110%.
In the case of `Cc1ccc(/C=C/C(=O)c2ccc(S(=O)(=O)NCCNc3nc(Nc4ccc(F)cc4)nc(N(C)C)n3)cc2)cc1`, the growth is reported as -23% (active).
`O/N=C(\CSc1nnc(-c2c[nH]c3ccccc23)n1-c1ccccc1)c1ccc(Cl)cc1` was tested, and the growth was -99.8% (active).
In the case of `O=[N+]([O-])c1ccc(-c2nc(-c3ccccc3)c(-c3ccccc3)n2-c2ccc(S(=O)(=O)Nc3ncccn3)cc2)cc1`, the growth is reported as 46.5%.
With `O=C1Nc2ccc(Cl)cc2/C1=C/c1cccc(OCc2ccccn2)c1` the growth was -39.2% (active).
For `COc1ccc(NC(=O)Cn2c(/C=C/c3ccc(N(C)C)cc3)nc3ccccc3c2=O)cc1`, the growth was 54.3%.
In the case of `C=C(c1ccc(OC)c(N)c1)c1cc(C)nc2ccccc12`, the growth is reported as -48.9% (active).
In the case of `O=C(c1ccc(Cl)cc1)C1[C@H](c2ccccc2Br)[C@@H](c2ccccc2)NC12C(=O)Nc1ccccc12` (stereo not given in full), the growth is reported as -47.3% (active).
Work on `N#Cc1ccc(-c2nn(-c3ccc(C(=O)O)cc3)cc2CNc2cc(Cl)cc(Cl)c2)cc1` yielded a growth of 40.1%.
`CCOC(=O)CNC(=O)CN(Cc1ccccc1)C(=O)[C@@]1(C)CCC[C@]2(C)[C@H]3C[C@H]4C(C(C)C)=C[C@]3(CC[C@H]21)[C@@H]1C(=O)OC(=O)[C@@H]14` gave a growth of 78.5%.
With `O=C(NO)c1ccc(-c2nc3ccc4[nH]ncc4c3c3c2CCCC3)cc1` the growth was -78.1% (active).
`COc1ccc(-c2nc(Nc3ccccc3S(N)(=O)=O)c3ccccc3n2)cc1` was tested, and the growth was 34.1%.
In the case of `CN(CCO)c1oc(-c2ccccc2)nc1[P+](c1ccccc1)(c1ccccc1)c1ccccc1`, the growth is reported as 2.53% (active).
With `O=C(CSc1nnc(-c2c[nH]c3ccccc23)n1-c1ccccc1)Nc1ccc(C(=O)/C=C/c2ccccc2Cl)cc1` the growth was 65.8%.
In the case of `O=C(N=Nc1c(O)[nH]c2ccc(Br)cc12)c1ccc2nc(-c3ccccc3)[nH]c2c1`, the growth is reported as -88.9% (active).
`CN1CCc2c(sc3ncnc(N/N=C/c4ccc5ccccc5c4)c23)C1` showed a growth of 72.5%.
`O=C(Nc1ccccc1)Nc1nc2ccccc2s1` was tested, and the growth was 97.2%.
For `O=C(NO)c1ccc(Cn2ccc3c(NCc4ccccc4)ncnc32)cc1`, the growth was -26.5% (active).
Work on `O=C1NC(=NC23CC4CC(CC(C4)C2)C3)N/C1=C\c1ccc2ncsc2c1` yielded a growth of 17.8%.
With `Cc1cc(C(F)(F)F)ccc1C(=O)Nc1sc2c(c1C#N)CCC(=O)C2` the growth was -48.1% (active).
For `O=C(NCCCCCCCCCC[P+](c1ccccc1)(c1ccccc1)c1ccccc1)c1ccc(-n2nc(-c3ccccc3O)nc2-c2ccccc2O)cc1`, the growth was -81.3% (active).
With `COc1ccc(C=CC(=O)c2ccc(-n3c(C)nc4c(cnn4-c4ccccc4)c3=O)cc2)cc1` the growth was 11.2%.
For `O=C(Cn1cc(CSc2nnc3oc4ccccc4n23)nn1)Nc1ccc(Br)cc1`, the growth was 98.1%.
`O=C(CNc1nc(-c2ccccc2)cs1)Nc1ccc([N+](=O)[O-])cc1Cl` was tested, and the growth was 44%.
In the case of `C=C1CCC2C3(C)COC(c4ccccc4F)OC3CCC2(C)C1C/C=C1/C(=O)OCC1O` (stereo not given), the growth is reported as 4.59% (active).
With `CO[C@H]1CSS[C@@H]1Cn1nc(-c2ccc(Oc3ccccc3)cc2)c2c(N)ncnc21` the growth was -46.5% (active).
Work on `CCOP(=O)(OCC)O[C@H]1CCC(=O)[C@@H]2[C@H]1[C@H]1C[C@@H]3[C@@]4(C)CCCC(C)(C(=O)OC)[C@@H]4CC[C@@]23C=C1C(C)C` (stereo not given in full) yielded a growth of 52%.
